# Source: PubChem BioAssay (National Center for Advancing Translational Sciences (NCATS))
# Only some compounds are listed: those with a hit (about 9.2% of all), similar ones and a draw of the others.
# Lamin A splicing – changes lamin A minigene splicing in HeLa cells | HeLa LMNA splicing GFP/RFP minigene ratio, 48 h | Potency, µM (highest dose often 46.1 µM), actives largely listed as inhibitors | 200,000 compounds, 0.01% hits; active means well fitted inhibition curve with a large enough effect in the signal ratio, with a control signal flat, not every such curve was filed as active; inconclusive means small, poorly fitted or top-dose-only effect, or effect the other way, or a change in a side signal; the % refers to the signal ratio
#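 S3 HeLa stable clones carrying a lamin A-EGFP splicing minigene plus DsRed2 were seeded at 600 cells/well in Opti-MEM with 2% FBS, pin-dosed and incubated 48 h at 37°C. Acumen cytometry (488 nm) gave the GFP/RFP total-intensity ratio.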
# ALDH1A1 inh – inhibitors of human aldehyde dehydrogenase 1A1. P00352. Purified ALDH1A1, NADH fluorescence, propionaldehyde substrate. Potency, µM (doses to about 75.3 µM), most hits filed as inhibitors. 220,000 compounds, 7.3% hits. AID 1030
# HTT ATP protect – cytoprotection in Huntington HTT-Q103 PC12 cell model. Potency, µM (series often up to 56.4 µM), usual class: activators. PC12 HTT-Q103 induced, cytoprotection, ATP luminescence, 40 h. 230,000 compounds, 0.14% hits; active means well fitted curve in the direction sought with a large enough effect; inconclusive means small, poorly fitted or top-dose-only effect, or another doubt; inactive means no such curve, though single readings can be large; an effect the other way counts as inactive or inconclusive; further: nearly all actives have a fitted effect of over 45% in size
#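 Huntington model: PC12 line, ecdysone-inducible HTTQ103 exon1–GFP, tebufenozide 100 nM. Test articles in a dose series. Endpoint luminescence from cellular ATP.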
# HTT aggregate – mutant huntingtin aggregation inhibition. PC12 HttQ103-GFP aggregates, Acumen cytometry, 40 h. Potency, µM (highest dose often 46.1 µM), actives largely listed as inhibitors. AID 1688. 220,000 compounds, 1.1% hits; active means well fitted curve in the direction sought with a large enough effect; inconclusive means small, poorly fitted or top-dose-only effect, or another doubt; inactive means no such curve, though single readings can be large; an effect the other way counts as inactive or inconclusive; further: nearly all actives have a fitted effect of over 60% in size
#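 Read-out: GFP aggregate count by laser scanning cytometer (488 nm excitation, 500-530 nm emission, 1–25 µm objects >6 SD above background). Cells: PC12, inducible HTTex1-Q103-GFP, 100 nM tebufenozide; compounds titrated.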
# KDM4E inh – inhibitors of human JMJD2E histone demethylase; 230,000 compounds, 1.6% hits; B2RXH2; Potency, µM (doses to about 57.1 µM), hits mostly inhibitors; JMJD2E catalytic domain, FDH-coupled NADH fluorescence (FDH is formaldehyde dehydrogenase); further: nearly all actives have a fitted effect of over 50% in size
# Target sequence (B2RXH2 1-337 limits assumed): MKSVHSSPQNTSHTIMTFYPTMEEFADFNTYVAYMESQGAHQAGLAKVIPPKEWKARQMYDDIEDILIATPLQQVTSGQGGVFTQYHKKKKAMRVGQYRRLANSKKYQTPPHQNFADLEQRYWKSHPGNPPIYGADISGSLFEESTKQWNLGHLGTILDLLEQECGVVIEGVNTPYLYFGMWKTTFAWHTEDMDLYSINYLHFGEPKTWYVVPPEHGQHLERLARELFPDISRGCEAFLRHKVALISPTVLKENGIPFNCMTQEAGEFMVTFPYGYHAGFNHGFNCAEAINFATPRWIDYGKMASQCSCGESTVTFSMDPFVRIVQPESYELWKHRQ
# HPGD block – inhibitors of human 15-hydroxyprostaglandin dehydrogenase (HPGD); 150,000 compounds, 4.3% hits; Potency, µM, actives largely listed as inhibitors; P15428; purified HPGD, NADH fluorescence kinetic, PGE2 substrate
# Target sequence (P15428 whole entry, looked up): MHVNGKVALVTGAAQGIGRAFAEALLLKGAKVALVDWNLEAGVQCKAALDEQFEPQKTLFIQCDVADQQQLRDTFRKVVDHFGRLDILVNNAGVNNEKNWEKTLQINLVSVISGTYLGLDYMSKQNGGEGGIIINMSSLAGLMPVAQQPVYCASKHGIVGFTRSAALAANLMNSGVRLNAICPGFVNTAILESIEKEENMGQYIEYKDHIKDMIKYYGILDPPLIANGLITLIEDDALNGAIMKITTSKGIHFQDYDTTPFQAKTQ
#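 20 nM HPGD preincubated 15 min at room temperature with compound in 50 mM Tris-HCl pH 8, 0.01% Tween 20. Started with 1 mM NAD+ and 30 uM prostaglandin E2; NADH fluorescence (360/450 nm) read 5 times over 30-s intervals, last minus first.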
# Hits are given with their value; i = inactive; ? = inconclusive; nt = no result shown; ! = a repeat was not active; [ ] = another dose, or the depositor's remark. Unless noted, the call rests on the fitted dose curve; in most records, active means well fitted inhibition curve with a large enough effect (not every such curve was filed as active); inconclusive means small, poorly fitted or top-dose-only effect, or another doubt; inactive means no such curve, though single readings can be large or run the other way.
SMILES,Lamin A splicing,ALDH1A1 inh,HTT ATP protect,HTT aggregate,KDM4E inh,HPGD block
Cc1cc(C(=O)CCl)c(C)n1Cc1ccco1,nt,0.1µM,i,?,i,nt
COc1ccccc1-n1c(SCC(=O)NC(C)(C)C)nnc1-c1ccco1,i,i,i[10 µM],i,i,15.8µM
Cc1cc(C(=O)CSc2nncs2)c(C)n1Cc1ccco1,nt,?,i,i,i,nt
c1ccc(Nc2ncncc2-c2ccoc2)cc1,i,?,i,nt,nt,nt
O=C(CSc1n[nH]c(-c2ccccc2)n1)Nc1ccc(Br)cn1,i,i,i[10 µM],?,i,13µM
CCN(Cc1ccccc1)S(=O)(=O)c1ccc(C(=O)N2CCN(c3nc4ccccc4s3)CC2)cc1,?,i,?,?,i,i
Cc1ccc(-c2nc3c4ccccc4n(Cc4cccc(Cl)c4)c(=O)n3n2)cc1,i,nt,nt,nt,nt,nt
Nc1nc(NCC2CCC(CNS(=O)(=O)c3cccc4ccccc34)CC2)nc2ccccc12 (centres undefined),nt,?,i,nt,nt,?
CC(C)C(=O)OCC(=O)[C@@]12OC(C3CCCCC3)O[C@@H]1CC1C3CCC4=CC(=O)C=C[C@]4(C)C3[C@@H](O)C[C@@]12C (some centres undefined),nt,nt,i,i,nt,nt
CCOC(=O)c1ccc(NC(=S)NCCCN2CCCC2=O)cc1,nt,0.032µM,i[10 µM],i[9.22 µM],i,nt
CCOc1ccc(/C=C(\C#N)C(=O)NCC2CCCO2)cc1OCC (centres undefined),i,28µM,i[10 µM],i,i,i
NC(=O)c1sc2cc(C(F)(F)F)cnc2c1-c1cccs1,i,i,i,i,?,i
Clc1ccc(OCc2nc(-c3ccncc3)no2)c(Cl)c1,?,i,i,i,i,13µM
O=C(Cc1c(Cl)cccc1Cl)NCCc1ccc(Cl)cc1,i,i,i[10 µM],i,i,i
Cn1cc(S(=O)(=O)N2CCCCCC2)cc1C(=O)NCc1ccc(Cl)cc1,i,nt,nt,nt,nt,nt
O=C(COC(=O)c1cc([N+](=O)[O-])ccc1NCCO)NCc1cccs1,i,?,i[10 µM],i,i,nt
O=c1c(O)c(-c2cccc(O)c2)oc2ccccc12,nt,?,i[1.9 µM],nt,?,28µM
CC(C1OC(C)(C)C(O)C1O)C1CC[C@@]2(C)C3=CCC4C(C)(C)C(=O)CC[C@]4(C)C3CC[C@@]12C (some centres undefined),nt,i,i,nt,i,i
Cc1cc(C)c(NC(=O)c2cc(S(=O)(=O)N3CCN(c4ccccc4F)CC3)ccc2F)c(C)c1,i,nt,nt,nt,nt,nt
COc1ccccc1CNC(=O)c1ccc(S(=O)(=O)N2CCCC2)cc1,?,?,i,i,i,nt
O=C(NCCSCc1c(F)cccc1Cl)c1ccco1,i,15.8µM,i,i,i,5.01µM
COC(=O)c1ccc(C(NC(=O)c2ccccc2)[C@]2(C)C[C@H]2C2CCCCC2)cc1 (some centres undefined),nt,1.3µM,i,nt,i,i
CCSc1nnc(NC(=O)c2nn(C(C)C)c(=O)c3ccccc23)s1,i,25.1µM,i[10 µM],?,i,i
CC(CNC(=O)Cn1c(-c2cccs2)cc2cc(Cl)ccc21)c1ccccc1 (centres undefined),i,nt,nt,nt,nt,nt
Oc1cc(O)c2c(c1)O[C@H](c1ccc(O)c(O)c1)[C@H](O)C2,i,i,?,nt,11.2µM!,i
SMILES,Lamin A splicing,ALDH1A1 inh,HTT ATP protect,HTT aggregate,KDM4E inh,HPGD block
CN(C)S(=O)(=O)Nc1ccc2c(c1)Cc1ccccc1-2,i,i,i,i,i,14µM
Cc1c(Cl)cccc1Nc1ccccc1C(=O)O,?,i,?,i,i,14.1µM
C=CCc1c(C)nc2c(C)cccc2c1SC(=N)N,nt,i,i[10 µM],i[9.22 µM],i,nt
N#C/C(=C\c1ccc(O)c(O)c1)C(=O)c1ccc(O)c(O)c1,?,?,i[1.9 µM],nt,2.5µM,7.9µM
Cc1ccc(NC(=O)c2ccco2)c([N+](=O)[O-])c1,i,?,i,i,i,nt
COc1ccc(CCNC(=O)CSc2nc3[nH]ncc3c(=O)n2-c2ccccc2Br)cc1OC,i[9.22 µM],22.4µM,i,i,i,nt
CCOc1ccc(CC(=O)NNC(=O)/C=C/C(=O)O)cc1,nt,?,i[10 µM],i[9.22 µM],i,nt
O=C1N/C(=C/c2cccn2-c2ccc(F)cc2)C(=O)N1Cc1ccccc1,i,16µM,i,i,i,i
O=C(/C=C\c1ccc(O)c(O)c1)O[C@@H](Cc1ccc(O)c(O)c1)C(=O)O,nt,i,i,nt,4.47µM,28.2µM
CCOc1cc(/C=C2\C(=O)N(Cc3ccco3)C(C)=C2C(=O)OC)ccc1O,?,15.8µM,i,i,i,nt
Cc1cc(S(=O)(=O)N2CCCOC2CNC(=O)C(=O)NCc2ccco2)ccc1F (centres undefined),nt,10µM,i,i,i,nt
O=C(CSc1nc2scc(-c3ccccc3)c2c(=O)[nH]1)NC1CCCCC1,nt,i,i,i,i,nt
COC(=O)c1cc2c(-c3ccccc3)c(C)c3ccccn3c-2c1C(=O)OC,?,20µM,i,i,i,i
Cc1ccccc1C1=CCN(c2ncc(NC(=O)c3ccc(Cl)cc3)cc2C(=O)O)CC1,i,nt,nt,nt,nt,nt
CCCn1c2ccccc2c2nnc(SCC(=O)Nc3ncccn3)nc21,i,7.08µM,i,i,i,i
O=C(N/N=C/c1coc2ccccc2c1=O)c1ccccc1Br,i,4.47µM,nt,?,i,i
N#Cc1ccc(OCC(=O)n2cc(C(=O)c3cc(Cl)cc(Cl)c3O)cn2)cc1,nt,nt,i[10 µM],i[9.22 µM],i,nt
CCOC(=O)c1ccc(N2CSC3=C(C#N)C(c4cccs4)CC(=O)N3C2)cc1 (centres undefined),i,22.4µM,i,i,?,i
Cc1cccc(C(=O)NCC(c2cccs2)S(=O)(=O)c2cccs2)c1 (centres undefined),i,nt,nt,nt,nt,nt
Cc1ccc(N(CCC(=O)Nc2nnc(C3CC3)s2)S(=O)(=O)c2ccccc2)cc1,i,i,i[10 µM],i,i,i
O=C(NC(=S)Nc1ccc(N2CCCCC2)cc1)c1ccc2c(c1)OCCO2,?,10µM,nt,i,i,28.2µM
CN1c2cc3c(cc2N=C(c2ccc(C(=O)O)cc2)c2ccccc21)C(C)(C)CCC3(C)C,nt,i,i,nt,i,i
CCNC(=O)/C(C#N)=C/c1c(N(Cc2ccccc2)Cc2ccccc2)nc2ccccn2c1=O,?,15.8µM,i[10 µM],?,?,i
COc1cc(NC(=O)C2=C(N3CCOCC3)/C(=C\c3ccc(N(C)C)cc3)CCC2)cc(OC)c1OC,?,18µM,nt,i,?,i
C[N+]1=C(/C=C/Nc2ccccc2Cl)C(C)(C)c2ccccc21,?,?,i[10 µM],13µM,i,i
O=C(NCc1cn2ccsc2n1)c1c(F)cccc1Cl,i,i,i,i,i,8.9µM
COc1cc2c(cc1OC)CN(C(=O)CSc1nc(C)cc(C)c1C#N)CC2,i,?,i[10 µM],i,i,i
CC1(O)C(=O)C=C2C=C(CCCCOCc3ccccc3)OC=C2C1=O (centres undefined),nt,i[13.5 µM],i[10 µM],nt,nt,nt
O=C(c1cccc(F)c1)N1CCC[C@@]2(CCN(c3ccccc3)C2)C1,nt,1.12µM,i,nt,nt,7.94µM
Cc1sc2nc(CN3CCOCC3)nc(Oc3ccc(NC(=O)c4ccco4)cc3)c2c1C,i,18µM,i[10 µM],i,i,nt
